# This is a sample that favours compounds with a hit; in the whole collection about 7.3% have one here.
# SMN2 splice enh – enhancers of SMN2 splice variant expression. HEK293 SMN2-luciferase splicing reporter, luminescence, 30-36 h. Potency, µM (doses to about 46.1 µM), actives largely listed as activators. 210,000 tested, 2.8% active. AID 1458; also: nearly all actives have a fitted effect of over 55% in size
#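 qHTS luciferase splicing reporter: luminescence rises when SMN2 exon 7 is included in transfected HEK293 cells. Compound exposure lasted 30-36 h at 37C, with 4.5 mM final sodium butyrate as control, followed by a ONE-Glo read.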
# NPC1 prom act – activates the NPC1 promoter; AID 485313; Huh7 NPC1 promoter luciferase reporter, 24 h; Potency, µM (doses to about 9.22 µM), hits mostly activators; 320,000 tested, 2.4% active; also: nearly all actives have a fitted effect of over 60% in size
#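 Quantitative HTS used a cell-based reporter: Huh7 cells stably bearing the NPC1 promoter upstream of luciferase were treated with compounds for 24 h, and promoter activation was read as luminescence.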
# Luc counter – counter-screen: inhibitors of Kinase-Glo firefly luciferase; Q27757; Kinase-Glo luciferase, ATP luminescence, 8 min; Potency, µM (top dose mostly 38.3 µM), actives largely listed as inhibitors; 200,000 tested, 0.28% active; AID 1379; also: nearly all actives have a fitted effect of over 60% in size
#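 Compound is pinned into ATP-containing buffer (10 uM ATP, imidazole pH 7.2, 7 mM MgCl2). Kinase-Glo luciferase reagent is then added. Light output is recorded following an 8-min room-temperature incubation.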
# FLuc counter – counter-screen for miR-21 project: firefly luciferase inhibitors or activators; Potency, µM (doses to about 57.5 µM), hits mostly inhibitors; 360,000 tested, 6.9% active; purified FLuc, Km substrates, luminescence inhibition; AID 588342; also: nearly all actives have a fitted effect of over 55% in size
# Target sequence (P08659 whole entry, looked up): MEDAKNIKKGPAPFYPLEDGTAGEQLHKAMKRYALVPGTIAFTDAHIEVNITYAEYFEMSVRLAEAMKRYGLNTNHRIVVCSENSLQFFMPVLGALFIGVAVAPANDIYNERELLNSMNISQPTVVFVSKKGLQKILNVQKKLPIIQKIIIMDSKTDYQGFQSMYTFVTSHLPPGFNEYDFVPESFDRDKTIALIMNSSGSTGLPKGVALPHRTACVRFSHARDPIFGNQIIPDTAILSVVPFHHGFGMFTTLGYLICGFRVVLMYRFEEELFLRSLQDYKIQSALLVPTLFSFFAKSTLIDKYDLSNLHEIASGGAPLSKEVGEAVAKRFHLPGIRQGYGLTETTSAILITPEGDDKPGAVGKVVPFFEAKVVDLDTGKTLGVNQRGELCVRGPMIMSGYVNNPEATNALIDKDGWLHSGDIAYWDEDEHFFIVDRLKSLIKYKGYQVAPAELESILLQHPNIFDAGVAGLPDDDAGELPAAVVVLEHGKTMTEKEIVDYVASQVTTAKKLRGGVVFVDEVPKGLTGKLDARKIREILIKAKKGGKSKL
#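 Purified P. pyralis luciferase, 10 nM final, with Km-level 10 uM D-luciferin and 10 uM ATP in 50 mM Tris acetate pH 7.5, 10 mM Mg acetate, 0.01% Tween-20, 0.05% BSA; 6-point qHTS titration about 60 µM downward; luminescence read.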
# Rab9 prom act – activators of Rab9 promoter; Huh7 Rab9 promoter-luciferase reporter, luminescence, 24 h; Potency, µM (series often up to 9.22 µM), hits mostly activators; 320,000 tested, 2.8% active; AID 485297; also: nearly all actives have a fitted effect of over 60% in size
#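 Promoter activation is measured as luciferase luminescence in Huh7 cells stably transfected with a Rab9 promoter–luciferase construct, following 24 h compound exposure at 37 °C and 10 min reagent incubation at ambient temperature.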
# A number is an active result; - = inactive; ? = inconclusive; . = not tested or not shown; [ ] = remark or other dose. Calls follow the shape of the dose curve; as a rule, active = well fitted curve in the direction sought with a large enough effect; inconclusive = small, poorly fitted or top-dose-only effect, or another doubt; inactive = no such curve, though single readings can be large; an effect the other way counts as inactive or inconclusive.
SMILES,SMN2 splice enh,NPC1 prom act,Luc counter,FLuc counter,Rab9 prom act
O=C(Nc1cccnc1Cl)c1cc(-c2ccc(Cl)cc2)on1,-,-,.,-,-
CCOC(=O)c1ccccc1N/C=C/C(=O)c1cccs1,.,-,.,?,?
CC(C)CCNC(=O)C(=O)Nc1ccccc1,?,3.5µM,-,?,1.6µM
O=C(Nc1cccc2c1CCCC2)c1ccco1,-,-,-,-,-
COc1ccc(/C=C/C(=O)OCC(=O)Nc2ccc(OC)c(S(=O)(=O)N3CCCCC3)c2)cc1,-,-,-,6µM,-
CC1=CC(=C2C(=O)c3ccccc3C2=O)C=C(C)N1C,-,2.5µM,-,12µM,2.5µM
Cc1noc2ncnc(NCc3ccc(Cl)cc3)c12,.,.,.,-,.
Cc1c(C(=O)Nc2ccc(F)cc2F)oc2c1-c1nn(Cc3c(F)cccc3Cl)cc1CC2,.,.,.,-,.
CCc1cccc(-n2c(=O)c3cccnc3n2CC(=O)Nc2ccccc2C(=O)OC)c1,.,.,.,-,.
COc1ccc(CNC(=O)c2ccc3c(c2)nc2n3CCCCC2)cc1,.,.,.,17µM,.
Brc1ccc(-c2noc(C3CCCCC3)n2)cc1,.,?,-,6.7µM,2.8µM
CCn1c(=O)c2cc(C(=O)Nc3cc(OC)c(OC)c(OC)c3)sc2c2ccccc21,-,.,.,-,.
NC(=O)c1cccc2c3c([nH]c12)CCCC3,-,-,-,24µM,-
CC1=[N+](C)N(c2ccccc2)C(=O)C1N=C/C=C/c1ccccc1 (stereo not drawn),.,-,.,15µM,-
Cc1cccc(C(=O)N2CCCCC2CCN2CCCCC2)c1 (stereo not drawn),-,.,.,-,.
Cc1ccc(CNC(=O)Cn2c(=O)ccc3cc(S(=O)(=O)N4CCC(C)CC4)ccc32)cc1,.,.,.,-,.
Cn1c(=NC(=O)c2ccccc2[N+](=O)[O-])sc2cc(S(C)(=O)=O)ccc21,2.2µM,0.35µM,-,0.54µM,0.56µM
COc1cccc2c1ncc1c(-c3ccc(C)cc3)nn(-c3cccc([N+](=O)[O-])c3)c12,.,.,.,-,.
CCCCn1cc(S(=O)(=O)c2ccc(C)c(C)c2)c(=O)c2cc(F)c(N3CCN(C)CC3)cc21,.,.,.,-,.
COc1ccc2cc3cc(C(=O)NCc4ccco4)oc3nc2c1,-,-,-,?,-
Cn1cnc(S(=O)(=O)N2CCCC(C(=O)NCc3ccccc3Cl)C2)c1 (stereo not drawn),.,.,.,-,.
CCOc1ccc(NC(=O)CSc2nc3c(oc4ccccc43)c(=O)n2-c2cc(C)cc(C)c2)cc1,-,.,.,-,.
COC(=O)c1c(-c2ccccc2)csc1N1C(=O)Nc2ccccc2N1O,?,?,-,4.8µM,2.8µM
CCc1ccc(-c2nc(CS(=O)CC(=O)NCCc3ccc(Cl)cc3)c(C)o2)cc1 (stereo not drawn),.,.,.,-,.
COc1ccc(OCc2cc(C(=O)NCC(C)Oc3cccnc3)no2)c(Cl)c1 (stereo not drawn),.,?,.,15µM,?
SMILES,SMN2 splice enh,NPC1 prom act,Luc counter,FLuc counter,Rab9 prom act
COc1ccc(-c2nc3ccccc3s2)cc1NC(=O)c1cccc([N+](=O)[O-])c1C,11µM,.,.,3.4µM,.
COc1ccc(CNS(=O)(=O)c2ccc3c(c2)C(C)(C)C(=O)N3C)cc1OC,.,.,.,-,.
O=C(COc1ccc2ccccc2c1Br)NC(=S)Nc1cccc(CO)c1,?,?,-,8.5µM,?
O=C(Nc1ccc2c(c1)OCO2)c1ccc2nc[nH]c2c1,?,?,-,21µM,3.5µM
COc1cccc(NC(=O)c2nc(SC)ncc2Cl)c1,.,-,.,-,-
COc1ccc(/C=C2\SC(=S)N(c3cccnc3)C2=O)cc1,.,-,.,-,-
Cc1ccccc1-c1nnc(CS(=O)(=O)c2ccccc2)o1,.,1.1µM,.,4.8µM,1.1µM
Cc1ccc(NC(=O)c2nnn(CC(=O)Nc3ccc4c(c3)OCO4)c2N)cc1C,.,-,.,5.4µM,-
CCCCCc1ccc(-c2ccc(Br)cc2)nc1,-,.,.,2.1µM,.
Cc1ccc(-n2nc3ccc(NC(=O)c4cc5ccccc5o4)cc3n2)cc1,-,.,.,-,.
Cc1ccc(C(=O)O/N=C2\CCSc3ccc(C)cc32)cc1,-,-,-,7.6µM,-
CCOC(=O)c1[nH]c2cc(OC)c(OC)cc2c1N,-,-,-,?,-
CC(=O)c1cc(-c2ccccc2)n(CCC(=O)Nc2nc3c(C)cccc3s2)c1C,.,.,.,-,.
COc1ccc(N=Nc2cc(-c3ccccc3)ccc2O)cc1,.,-,.,23.9µM,-
Cc1nc(N2CCOCC2)c2c(C(=O)N(C)Cc3ccccc3)c(C)oc2n1,.,.,.,-,.
COc1ccc2nc(SCC(=O)Nc3ccc4c(c3)OCCO4)[nH]c2c1,-,-,-,13µM,-
Cc1cc(Nc2ccc(Cl)cc2)n2ncnc2n1,.,-,.,-,-
O=C(Nc1ccc(Nc2ccccc2)cc1)c1ccccc1F,.,?,.,12µM,?
CCOc1ccc(OCC(=O)Nc2nnc3n2CCS3)cc1,.,.,.,-,.
CN(C)C[C@H]1CCC2=C(C1=O)C(c1ccc(Cl)c(Cl)c1)C1=C(CC[C@H](CN(C)C)C1=O)O2,-[9.22 µM],.,-[7.66 µM],.,.
Cc1ccc(C(=O)Nc2cccc(C(=O)O)c2)cc1,1µM,?,-,0.15µM,?
CC(C)c1ccc2oc(-c3cccc(NC(=O)c4ccc5c(c4)OCCO5)c3)nc2c1,-,.,.,2.1µM,.
COc1ccc(S(=O)(=O)NCCc2sc(-c3cccnc3)nc2C)c(F)c1,.,.,.,-,.
Cc1ccc(OC(C)C(=O)O)cc1C (stereo not drawn),-,-,-,-,-
COc1ccc(C2C(=O)N(C3CCCCC3)CC(=O)N2CCc2ccc(OC)c(OC)c2)cc1 (stereo not drawn),.,.,.,-,.
SMILES,SMN2 splice enh,NPC1 prom act,Luc counter,FLuc counter,Rab9 prom act
CC1=NN(c2ccccc2)C(=O)/C1=C\c1cn(-c2ccccc2)nc1C,-,-,-,?,-
CN(C(=O)CCc1nnc(-c2ccc(-c3ccccc3)cc2)o1)C1CCOCC1,.,-,.,17µM,-
CS(=O)(=O)c1cccc(C(=O)Nc2ccc3c(c2)OCCCO3)c1,.,?,.,15µM,3.5µM
COc1ccc(-c2csc(Nc3ccccn3)n2)cc1OC,.,1.8µM,.,6.7µM,2µM
CSc1ncccc1C(=O)OCC(=O)c1ccccc1,-,-,-,12µM,-
Cc1nn(C(=O)c2cc3sccc3[nH]2)c(C)c1C,?,?,-,3.01µM,?
Cc1cccc(NC(=O)Nc2ccc3c(c2)CCC3)c1,.,2µM,.,3µM,1.8µM
COc1ccc(C2c3c(-c4ccccc4)n[nH]c3C(=O)N2c2ccc(C(=O)O)cc2)cc1 (stereo not drawn),.,-,.,17µM,-
O=C(O)c1ccc2nc(-c3ccco3)c(-c3ccco3)nc2c1,-,-,-,?,-
Cc1ccc(CN(C(=O)COc2ccc(Cl)cc2Cl)C2CCS(=O)(=O)C2)o1 (stereo not drawn),-,.,.,-,.
COc1ccc(/C=N/NC(=O)c2cccnc2)cc1O,.,-,.,-,-
COC(=O)c1ccc(/C=C/c2ccc3cccc(OC)c3n2)cc1,-,-,-,5.36µM,-
Cc1cccc(C(=O)OCC(=O)N2CCCCCC2)c1,.,?,.,19µM,?
CC(C)(C)NC(=O)c1cccc(NC(=O)CSc2ccccc2)c1,-,-,-,15µM,-
Oc1[nH]c2ccccc2c1/C=N/N1CCCCC1,-,-,-,-,-

# Compound activity: PubChem, National Center for Advancing Translational Sciences (NCATS)
